40 compounds from PubChem BioAssay (EPA / NIEHS) can be followed below.

By AC50 is commonly meant the midpoint of the concentration-response curve, whichever way the signal moves.

Molecules are shown by their SMILES. The source made the active and inactive calls. How the source made its calls: active means hit-call score of the fitted dose curve at least 0.9, where 1 is the maximum; inactive means score below 0.9.

This assay in a line: ATG_TCF_b_cat_CIS: Attagene CIS-FACTORIAL HepG2 Assay for human T-Cell-Factor with beta-catenin (TCF/b-cat) (AID 2282965). Conditions: HepG2 TCF/beta-catenin cis-reporter transcription, actives raise or lower the signal. The method, then:
ATG_CIS is a cell-based, multiplexed-readout assay that uses HepG2, a human liver cell line, with measurements taken at 24 hours after chemical dosing in a 24-well plate.ATG_TCF_b_cat_CIS is one of 52 assay component(s) measured or calculated from the ATG_CIS assay. It is designed to make measurements of mRNA induction, a form of inducible reporter, as detected with fluorescence intensity signals by Reverse transcription polymerase chain reaction (RT-PCR) and Capillary electrophoresis technology.Data from the assay component ATG_TCF_b_cat_CIS was analyzed into 1 assay endpoint. This assay endpoint, ATG_TCF_b_cat_CIS, was analyzed with bidirectional fitting relative to DMSO as the negative control and baseline of activity. Using a type of inducible reporter, measures of mRNA for gain or loss-of-signal activity can be used to understand the reporter gene at the transcription factor-level as they relate to the gene TCF7 and TCF7L2 and LEF1 and TCF7L1. Furthermore, this assay endpoint can be referred to as a primary readout, because this assay has produced multiple assay endpoints where this one serves a reporter gene function. To generalize the intended target to other relatable targets, this assay endpoint is annotated to the dna binding intended target family, where the subfamily is HMG box protein.
Human liver HepG2 cells are transiently transfected with multiple reporter transcription units (MRTUs) in 6-well plates using FuGene 6 reagent (Roche; 3 ml FuGene/1 mg DNA). The MRTU constructs are regulated by a cis-regulating element (promoter). […] A major difference between the CIS and TRANS system is that in CIS activities of endogenous TFs are measured, whereas the TRANS assay evaluates changes in activities of exogenous, chimeric NR-Gal4 proteins. […] At the end of 24 hour incubation, total RNA was isolated using TriZol reagent (Invitrogen). The isolated RNA is then reverse-transcribed using oligo(dT) primer and Mo-MLV reverse transcriptase (Invitrogen) with DNAse I (Ambion) treatment for 30 min. The one-tenth of the produced cDNA was amplified by PCR using Taq DNA polymerase (Invitrogen) and two reporter sequence-specific primers. The PCR products were fluorescently labeled by primer extension with 6-arboxyfluorescein (6-FAM) 5'-labeled reporter sequence-specific primer (2 min at 95 C, 20 s at 68 C and 10 min at 72 C) and these products were digested with 5U of HpaI (New England Biolabs) for 2h at 37 C. The fragments were purified using Qiaquick PCR columns (Qiagen), analyzed on an ABI 3130xL genetic analyzer (Applied Biosystems) with peak positions identified by using a set of X-rhodamine (ROX)-labeled MapMarker1000 molecular weight standards (BioVentures). The raw capillary electrophoresis data was processed using Attagraph software (Attagene).
As to `CCCCC(CC)COC(C)=O` (stereo not given), the compound was classed as inactive. The same measure, in the same setting: in the case of `CC(=O)O[C@@H]1CC2CCC1(C)C2(C)C` (stereo not given in full) it was “inactive”; in that of `OCC#CCO`, “inactive”.

Consider `C=C(C#N)C(=O)OCC`, for which the AC50 is 100 µM (active). Regarding `NC1CCCCC1N` (stereo not given), the result was inactive.

Regarding `O=C(O)CCCCCCCCC(=O)O`, the call was inactive.

Regarding `COC(=O)c1ccc([N+](=O)[O-])cc1`, the call was inactive. On the same count and under the same terms, in the case of `N#Cc1cscn1` it was “inactive”; in that of `CCO/C=C1\N=C(c2ccccc2)OC1=O`, “inactive”; in that of `C1CCCCC1`, “inactive”.

`Nc1c(S(=O)(=O)O)cc(Br)c2c1C(=O)c1ccccc1C2=O`: the outcome was inactive. With `CN(C)C(=O)Nc1ccc(Oc2ccc(Cl)cc2)cc1`, the compound was called inactive. The same measure, in the same setting: in the case of `Cc1ccc(-c2ccccc2)cc1` it was “inactive”; in that of `CC(C)(N=C=O)c1cccc(C(C)(C)N=C=O)c1`, “inactive”; in that of `C=CC(C)(O)CCC=C(C)C` (stereo not given), “inactive”. On to `CC(O)C1CCCCC1` (stereo not given), for which the outcome was inactive. The same measure, in the same setting: for `COc1ccc(CCO)cc1` the value was “inactive”; for `COC(CC(C)CCCC(C)(C)O)OC` (stereo not given), “inactive”; for `OCc1cccc(Oc2ccccc2)c1`, “inactive”. The same measure, in the same setting: in the case of `O=CN1CCOCC1` it was “inactive”; in that of `CN(c1nccc(=O)[nH]1)C1CCN(c2nc3ccccc3n2Cc2ccc(F)cc2)CC1`, “inactive”; in that of `NCC1CCCC(CN)C1` (stereo not given), “inactive”. On the same count and under the same terms, for `CCCCCCOC(=O)C(C)C` the value was “inactive”; for `C=C(C)C(=O)OCCOCCOCCOCCOC(=O)C(=C)C`, “inactive”. For `CCc1ncc(C)[nH]1`, the compound was classed as inactive. On the same count and under the same terms, for `O=[N+]([O-])c1cccc(Cl)c1` the value was “inactive”. The same measure, in the same setting: for `CCOCCOCCOCC` the value was “inactive”. Consider `CCc1cc(C(C)(C)C)c(O)c(C(C)(C)C)c1`, for which the call was inactive.

For the compound `CN(C)c1ccncc1`, the compound was called inactive. Same read-out and setting: for `C=C(C)C(=O)OCCOC1CC2CC1C1C=CCC21` (stereo not given) the value was “inactive”; for `COc1ccc(CCC(C)=O)cc1`, “inactive”. Turning to `COC(C)(C)CCO`, the result was inactive. The same measure, in the same setting: in the case of `Cc1c(Cl)cccc1[N+](=O)[O-]` it was “inactive”. In the case of `CC1CC(O)CC(C)(C)C1` (stereo not given), the call was inactive. Same read-out and setting: for `CCCCCCCCCCCC(=O)OCC(O)CO` (stereo not given) the value was “inactive”.

`CCCCCCCCSCCO`: the compound was classed as inactive. As to `Nc1ccc(Cl)c([N+](=O)[O-])c1`, the call was inactive. On the same count and under the same terms, in the case of `CCCCCCOCCOCCO` it was “inactive”. On the same count and under the same terms, in the case of `O=CCc1ccccc1` it was “inactive”. Same read-out and setting: for `C1CCOC1` the value was “inactive”.
